PubChem BioAssay (EPA / NIEHS)
Where “and” joins values, the source holds several entries; their conditions need not be identical. Identical values can stand only once. Calls of active or inactive are those of the source. How the source made its calls: active means hit-call score of the fitted dose curve at least 0.9, where 1 is the maximum; inactive means score below 0.9.

Key:
[1] = read-out: TIMP metallopeptidase inhibitor 1 (TIMP1), TIMP1 (gene 7076); assay: BSK_hDFCGF_TIMP1: BioMAP Diversity Plus: hDFCGF Assay for TIMP metallopeptidase inhibitor 1 (TIMP1) Biomarker Activity (AID 2283062); conditions: primary human foreskin fibroblasts; actives raise or lower the signal
Procedure, shortened: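 Fibroblasts from human foreskin are treated with test chemical and harvested at 24 h. TIMP-1 is quantified by ELISA, and gain or loss of signal is scored against DMSO.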

[2] = read-out: Monokine induced gamma interferon (MIG), CXCL9 (gene 4283); assay: BSK_hDFCGF_MIG: BioMAP Diversity Plus: hDFCGF Assay for Monokine induced gamma interferon (MIG) Biomarker Activity (AID 2283063); conditions: primary human foreskin fibroblasts; actives raise or lower the signal
Procedure, shortened: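 MIG signal, determined by ELISA, reflects 24 h chemical exposure of human skin primary fibroblasts. DMSO serves as negative control and baseline.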

[3] = read-out: Matrix Metallopeptidase 1 (MMP1), MMP1 (gene 4312); assay: BSK_hDFCGF_MMP1: BioMAP Diversity Plus: hDFCGF Assay for Matrix Metallopeptidase 1 (MMP1) Biomarker Activity (AID 2283064); conditions: primary human foreskin fibroblasts; actives raise or lower the signal
Procedure, shortened: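 Human foreskin fibroblasts exposed to chemical for 24 h; MMP1 detected by ELISA, with DMSO as baseline for bidirectional fitting.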

[4] = read-out: Vascular cell adhesion molecule 1 (VCAM1), VCAM1 (gene 7412); assay: BSK_hDFCGF_VCAM1: BioMAP Diversity Plus: hDFCGF Assay for Vascular cell adhesion molecule 1 (VCAM1) Biomarker Activity (AID 2283065); conditions: primary human foreskin fibroblasts; actives raise or lower the signal;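 on AC50: VCAM-1 protein level quantified by ELISA after 24 h chemical exposure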
Procedure, shortened: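 Cells are dosed, cultured for 24 h, then VCAM-1 is quantified by ELISA; signal increases and decreases are both fitted relative to DMSO.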

[5] = read-out: Plasminogen activator inhibitor-1 (PAI1), SERPINE1 (gene 5054); assay: BSK_hDFCGF_PAI1: BioMAP Diversity Plus: hDFCGF Assay for Plasminogen activator inhibitor-1 (PAI1) Biomarker Activity (AID 2283066); conditions: primary human foreskin fibroblasts; actives raise or lower the signal
Procedure, shortened: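 Fibroblasts from human foreskin were treated with test chemical. After 24 h, PAI-1 was measured by ELISA. Activity was fitted in both directions relative to DMSO.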

[6] = read-out: Intercellular Adhesion Molecule 1 (ICAM1), ICAM1 (gene 3383); assay: BSK_KF3CT_ICAM1: BioMAP Diversity Plus: KF3CT Assay for Intercellular Adhesion Molecule 1 (ICAM1) Biomarker Activity (AID 2283067); conditions: primary human keratinocytes with fibroblasts; actives raise or lower the signal
Procedure, shortened: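 Dose the keratinocyte/fibroblast co-culture, wait 24 h, measure ICAM-1 by ELISA, then fit increases or decreases against DMSO. Cytotoxicity is checked in parallel cultures by SRB total-protein staining.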

[7] = read-out: Interferon-gamma inducible Protein 10 (IP10), CXCL10 (gene 3627); assay: BSK_KF3CT_IP10: BioMAP Diversity Plus: KF3CT Assay for Interferon-gamma inducible Protein 10 (IP10) Biomarker Activity (AID 2283068); conditions: primary human keratinocytes with fibroblasts; actives raise or lower the signal
Procedure, shortened: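 Signal is secreted/surface IP-10 by ELISA in a human primary skin co-culture of keratinocytes and foreskin fibroblasts, taken 24 h post-dosing; DMSO served as negative control.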

[8] = BSK_KF3CT_SRB: Viability Assessment in the BioMAP Diversity Plus: KF3CT Assay (AID 2283069); conditions: primary human keratinocytes with fibroblasts;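 further: read 24 h after compound addition; fitted for both signal gain and loss against DMSO baseline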
Procedure, shortened: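 Overt cytotoxicity is assessed as total protein by sulforhodamine B staining in parallel human skin co-cultures at 24 h after dosing. DMSO serves as negative control and baseline.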

[9] = read-out: Interleukin-1 alpha (IL1a), IL1A (gene 3552); assay: BSK_KF3CT_IL1a: BioMAP Diversity Plus: KF3CT Assay for Interleukin-1 alpha (IL1a) Biomarker Activity (AID 2283070); conditions: primary human keratinocytes with fibroblasts; actives raise or lower the signal
Procedure, shortened: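 Readout is IL-1a level by ELISA, compared bidirectionally with DMSO as baseline. Cells: human keratinocytes co-cultured with foreskin fibroblasts, harvested 24 h post-dose.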

[10] = read-out: TIMP metallopeptidase inhibitor 2 (TIMP2), TIMP2 (gene 7077); assay: BSK_KF3CT_TIMP2: BioMAP Diversity Plus: KF3CT Assay for TIMP metallopeptidase inhibitor 2 (TIMP2) Biomarker Activity (AID 2283071); conditions: primary human keratinocytes with fibroblasts; actives raise or lower the signal
Procedure, shortened: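 Chemicals were dosed onto human skin primary co-cultures of keratinocytes and foreskin fibroblasts, and TIMP-2 was measured by ELISA after 24 hours. Activity in either direction was fitted relative to DMSO.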

O=C(Nc1ccccc1)Nc1ccnc(Cl)c1
outcome [1]: inactive
outcome [2]: inactive
outcome [3]: inactive
outcome [4]: inactive
outcome [5]: inactive
outcome [6]: inactive
outcome [7]: inactive
outcome [8]: inactive
outcome [9]: inactive
outcome [10]: inactive

C=CC1(C)OC(=O)N(c2cc(Cl)cc(Cl)c2)C1=O (stereo not drawn)
outcome [1]: inactive
outcome [2]: inactive
outcome [3]: inactive
outcome [4]: inactive
outcome [5]: inactive
outcome [7]: inactive
outcome [8]: inactive
outcome [9]: inactive
outcome [10]: inactive

CCNc1nc(Cl)nc(NCC)n1
outcome [1]: inactive
outcome [2]: inactive
outcome [3]: inactive
outcome [4]: inactive
outcome [5]: inactive
outcome [7]: inactive
outcome [8]: inactive
outcome [9]: inactive
outcome [10]: inactive

CNC(=O)ON=CC(C)(C)SC
outcome [1]: inactive
outcome [2]: inactive
outcome [3]: inactive
outcome [4]: inactive
outcome [5]: inactive
AC50 [7]: 0.428 µM (active)
outcome [8]: inactive
AC50 [9]: 1.34 µM (active)
outcome [10]: inactive

N#CC(CCc1ccc(Cl)cc1)(Cn1cncn1)c1ccccc1 (stereo not drawn)
outcome [1]: inactive
outcome [2]: inactive
outcome [3]: inactive
outcome [4]: inactive
outcome [5]: inactive
outcome [7]: inactive
outcome [8]: inactive
outcome [9]: inactive
outcome [10]: inactive

CCCC1COC(Cn2cncn2)(c2ccc(Cl)cc2Cl)O1 (stereo not drawn)
outcome [1]: inactive
outcome [2]: inactive
outcome [3]: inactive
outcome [4]: inactive
outcome [5]: inactive
outcome [7]: inactive
outcome [8]: inactive
outcome [9]: inactive
outcome [10]: inactive

CCCCNC(=O)OCC#CI
AC50 [1]: 7.08 µM (active) and 26 µM (active)
AC50 [2]: 5.27 µM (active) and 3.85 µM (active)
AC50 [3]: 8.48 µM (active) and 7.13 µM (active)
AC50 [4]: 3.08 µM (active) and 10.7 µM (active)
AC50 [5]: 7.77 µM (active) and 7.46 µM (active)
AC50 [7]: 33.2 µM (active) and 11.9 µM (active)
AC50 [8]: 29.3 µM (active) and 18 µM (active)
AC50 [9]: 30.1 µM (active) and 20 µM (active)
AC50 [10]: 32.5 µM (active) and 20.4 µM (active)

CC(C)Oc1cc(-n2nc(C(C)(C)C)oc2=O)c(Cl)cc1Cl
outcome [1]: inactive
outcome [2]: inactive
AC50 [3]: 5.65 µM (active)
AC50 [4]: 32 µM (active)
AC50 [5]: 24.4 µM (active)
AC50 [7]: 14.9 µM (active)
outcome [8]: inactive
AC50 [9]: 13.9 µM (active)
outcome [10]: inactive

CC(Oc1ccc(Cl)cc1Cl)C(=O)O (stereo not drawn)
outcome [1]: inactive
outcome [2]: inactive
outcome [3]: inactive
outcome [4]: inactive
outcome [5]: inactive
outcome [7]: inactive
outcome [8]: inactive
outcome [9]: inactive
outcome [10]: inactive

N#Cc1nn(-c2c(Cl)cc(C(F)(F)F)cc2Cl)c(N)c1S(=O)C(F)(F)F (stereo not drawn)
outcome [1]: inactive
outcome [2]: inactive
outcome [3]: inactive
outcome [4]: inactive
outcome [5]: inactive
AC50 [7]: 29.1 µM (active)
outcome [8]: inactive
outcome [9]: inactive
outcome [10]: inactive

COc1ccc(C(c2ccc(OC)cc2)C(Cl)(Cl)Cl)cc1
outcome [1]: inactive
outcome [2]: inactive
AC50 [3]: 5.09 µM (active)
AC50 [4]: 20 µM (active)
AC50 [5]: 14.7 µM (active)
outcome [7]: inactive
AC50 [8]: 8.76 µM (active)
AC50 [9]: 7.74 µM (active)
outcome [10]: inactive

Oc1ccccc1-c1ccccc1
outcome [1]: inactive
outcome [2]: inactive
outcome [3]: inactive
outcome [4]: inactive
outcome [5]: inactive
outcome [7]: inactive
outcome [8]: inactive
outcome [9]: inactive
outcome [10]: inactive

CCON=C(CC)C1=C(O)CC(c2c(C)cc(C)cc2C)CC1=O (stereo not drawn)
outcome [1]: inactive
outcome [2]: inactive
outcome [3]: inactive
outcome [4]: inactive
outcome [5]: inactive
outcome [7]: inactive
outcome [8]: inactive
outcome [9]: inactive
outcome [10]: inactive

CCNc1nc(Cl)nc(NC(C)C)n1
outcome [1]: inactive
outcome [2]: inactive
outcome [3]: inactive
outcome [4]: inactive
outcome [5]: inactive
AC50 [7]: 0.148 µM (active)
outcome [8]: inactive
outcome [9]: inactive
outcome [10]: inactive

Cc1c(F)c(F)c(COC(=O)C2C(/C=C(\Cl)C(F)(F)F)C2(C)C)c(F)c1F (stereo not drawn)
outcome [1]: inactive
outcome [2]: inactive
AC50 [3]: 1.22 µM (active)
outcome [4]: inactive
outcome [5]: inactive
outcome [7]: inactive
outcome [8]: inactive
outcome [9]: inactive
outcome [10]: inactive

COC(=O)N(OC)c1ccccc1COc1ccn(-c2ccc(Cl)cc2)n1
outcome [1]: inactive
outcome [2]: inactive
AC50 [3]: 4.62 µM (active)
outcome [4]: inactive
AC50 [5]: 2.46 µM (active)
AC50 [7]: 6.72 µM (active)
outcome [8]: inactive
AC50 [9]: 3.97 µM (active)
outcome [10]: inactive

N#Cc1cc(Br)c(O)c(Br)c1
outcome [1]: inactive
outcome [2]: inactive
outcome [3]: inactive
outcome [4]: inactive
outcome [5]: inactive
outcome [7]: inactive
outcome [8]: inactive
outcome [9]: inactive
outcome [10]: inactive

O=C(O)COc1nc(Cl)c(Cl)cc1Cl
outcome [1]: inactive
outcome [2]: inactive
outcome [3]: inactive
outcome [4]: inactive
outcome [5]: inactive
outcome [7]: inactive
outcome [8]: inactive
outcome [9]: inactive
outcome [10]: inactive

COC(=O)C=C(C)OP(=O)(OC)OC
AC50 [1]: 273 nM (active)
outcome [2]: inactive
outcome [3]: inactive
outcome [4]: inactive
outcome [5]: inactive
outcome [7]: inactive
outcome [8]: inactive
outcome [9]: inactive
outcome [10]: inactive

CC1=C(C(=O)Nc2ccccc2)SCCO1
outcome [1]: inactive
outcome [2]: inactive
outcome [3]: inactive
outcome [4]: inactive
outcome [5]: inactive
outcome [7]: inactive
outcome [8]: inactive
outcome [9]: inactive
outcome [10]: inactive

COP(=S)(OC)Oc1nc(Cl)c(Cl)cc1Cl
outcome [1]: inactive
AC50 [2]: 14.9 µM (active)
outcome [3]: inactive
AC50 [4]: 5.76 µM (active)
outcome [5]: inactive
outcome [7]: inactive
outcome [8]: inactive
outcome [9]: inactive
outcome [10]: inactive

CC(C)(C)c1ccc(CSc2cnn(C(C)(C)C)c(=O)c2Cl)cc1
outcome [1]: inactive
outcome [2]: inactive
outcome [3]: inactive
AC50 [4]: 31.6 µM (active)
outcome [5]: inactive
AC50 [7]: 31.3 µM (active)
AC50 [8]: 20 µM (active)
AC50 [9]: 6.93 µM (active)
AC50 [10]: 22.9 µM (active)

CCOC(=O)C(Cl)Cc1cc(-n2nc(C)n(C(F)F)c2=O)c(F)cc1Cl (stereo not drawn)
outcome [1]: inactive
outcome [2]: inactive
outcome [3]: inactive
outcome [4]: inactive
outcome [5]: inactive
outcome [7]: inactive
outcome [8]: inactive
outcome [9]: inactive
outcome [10]: inactive

CCOP(=S)(OCC)SCn1c(=O)oc2cc(Cl)ccc21
outcome [1]: inactive
outcome [2]: inactive
AC50 [3]: 2.15 µM (active)
AC50 [4]: 15.6 µM (active)
AC50 [5]: 13.8 µM (active)
outcome [7]: inactive
outcome [8]: inactive
outcome [9]: inactive
outcome [10]: inactive

COP(N)(=O)SC (stereo not drawn)
outcome [1]: inactive
outcome [2]: inactive
outcome [3]: inactive
outcome [4]: inactive
outcome [5]: inactive
outcome [7]: inactive
outcome [8]: inactive
outcome [9]: inactive
outcome [10]: inactive

OC(c1ccc(Cl)cc1)(c1cncnc1)c1ccccc1Cl (stereo not drawn)
outcome [1]: inactive
outcome [2]: inactive
AC50 [3]: 11.5 µM (active)
outcome [4]: inactive
AC50 [5]: 16.6 µM (active)
outcome [7]: inactive
outcome [8]: inactive
outcome [9]: inactive
outcome [10]: inactive

CO/C=C(/C(=O)OC)c1ccccc1Oc1cc(Oc2ccccc2C#N)ncn1
outcome [1]: inactive
outcome [2]: inactive
outcome [3]: inactive
outcome [4]: inactive
outcome [5]: inactive
outcome [7]: inactive
outcome [8]: inactive
outcome [9]: inactive
outcome [10]: inactive

COC(=O)c1ccccc1C(=O)OC
outcome [1]: inactive
outcome [2]: inactive
outcome [3]: inactive
outcome [4]: inactive
outcome [5]: inactive
outcome [7]: inactive
outcome [8]: inactive
outcome [9]: inactive
outcome [10]: inactive
